# TLR4-MyD88 BLA: inhibitors of human TLR4-MyD88 binding; O00206+Q99836; 200,000 compounds, 0.18% hits; HeLa CL3-4 TLR4/MyD88 BLA complementation, FRET ratio; inhibition, % at 8.4 µM; in the data active = inhibition above about 25%;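 also: 0% = vehicle and 100% = reference inhibitor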
# TMEM16A act: activates or potentiates the mouse TMEM16A chloride channel | Q8BHY3 | 340,000 compounds, 0.3% hits | B-score at 10 µM | HEK293 TMEM16A/YFP-H148Q/I152L, iodide quench fluorescence; active compounds read low;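 active = fluorescence-ratio B-score plate-corrected deviation score at least 3 library SD below zero, with starting fluorescence score within 5 deviations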;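 also: channel opened by trigger with iodide after compound preincubation; score built on the fluorescence ratio of max minus min over baseline; more negative score means more quench and so TMEM16A activation or potentiation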
# NOD2-RIPK2 inh: NOD2-RIPK2 protein interaction inhibition. CHO BLA complementation NOD2-RIPK2, CCF4 ratio. 360,000 compounds, 0.38% hits. inhibition, % at 4.98 µM. AID 624267. O43353; in the data active = inhibition above about 21%;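 also: 0% = vehicle only and 100% = reference blocker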
# m5-HT2A agonist: mouse HTR2A agonism via beta-arrestin recruitment; 360,000 compounds, 0.66% hits; activation, % at 7.6 µM; P35363; CHO-K1 mHTR2A beta-arrestin complementation, luminescence; percent of 30 µM serotonin response;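 active = activation above a run cutoff, the mean activation of all tested compounds plus 3 SD, cut at about 14% in these data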;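 also: 0% = plate median of compound wells and 100% = 30 µM serotonin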
# TMEM16A inh: mouse TMEM16A channel inhibition, primary screen; 310,000 compounds, 1.2% hits; AID 588511; HEK293 TMEM16A/YFP iodide influx fluorescence, ionomycin; Q8BHY3; normalized B-score (activity score, 25-100; higher = stronger inhibition) at 10 µM;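 active = ratio plate-corrected score three or more library SD toward inhibition, starting fluorescence score within five deviations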;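 also: score derived from kinetic fluorescence span divided by baseline fluorescence per well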
# TLR9-MyD88 block: blocks human TLR9 binding to MyD88 | Q9NR96+Q99836 | CHO BLA complementation TLR9-MyD88, CCF4 FRET ratio | inhibition, % at 4.98 µM | 340,000 compounds, 0.21% hits | AID 504734;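 active = inhibition above the mean over all tested compounds plus 3 SD, cut at about 21% in these data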;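 also: 0% = DMSO only wells and 100% = clavulanate BLA inhibitor control wells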
# Target sequence (Q99836 whole entry, looked up): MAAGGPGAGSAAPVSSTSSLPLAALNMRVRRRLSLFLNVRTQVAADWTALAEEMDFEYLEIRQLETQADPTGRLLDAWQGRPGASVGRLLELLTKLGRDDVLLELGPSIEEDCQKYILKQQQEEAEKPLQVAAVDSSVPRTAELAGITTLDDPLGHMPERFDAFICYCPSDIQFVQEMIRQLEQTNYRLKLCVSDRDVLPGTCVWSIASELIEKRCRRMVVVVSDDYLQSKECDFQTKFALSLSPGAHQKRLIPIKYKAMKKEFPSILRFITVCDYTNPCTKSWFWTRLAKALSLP
# Target sequence (Q9NR96 whole entry, looked up): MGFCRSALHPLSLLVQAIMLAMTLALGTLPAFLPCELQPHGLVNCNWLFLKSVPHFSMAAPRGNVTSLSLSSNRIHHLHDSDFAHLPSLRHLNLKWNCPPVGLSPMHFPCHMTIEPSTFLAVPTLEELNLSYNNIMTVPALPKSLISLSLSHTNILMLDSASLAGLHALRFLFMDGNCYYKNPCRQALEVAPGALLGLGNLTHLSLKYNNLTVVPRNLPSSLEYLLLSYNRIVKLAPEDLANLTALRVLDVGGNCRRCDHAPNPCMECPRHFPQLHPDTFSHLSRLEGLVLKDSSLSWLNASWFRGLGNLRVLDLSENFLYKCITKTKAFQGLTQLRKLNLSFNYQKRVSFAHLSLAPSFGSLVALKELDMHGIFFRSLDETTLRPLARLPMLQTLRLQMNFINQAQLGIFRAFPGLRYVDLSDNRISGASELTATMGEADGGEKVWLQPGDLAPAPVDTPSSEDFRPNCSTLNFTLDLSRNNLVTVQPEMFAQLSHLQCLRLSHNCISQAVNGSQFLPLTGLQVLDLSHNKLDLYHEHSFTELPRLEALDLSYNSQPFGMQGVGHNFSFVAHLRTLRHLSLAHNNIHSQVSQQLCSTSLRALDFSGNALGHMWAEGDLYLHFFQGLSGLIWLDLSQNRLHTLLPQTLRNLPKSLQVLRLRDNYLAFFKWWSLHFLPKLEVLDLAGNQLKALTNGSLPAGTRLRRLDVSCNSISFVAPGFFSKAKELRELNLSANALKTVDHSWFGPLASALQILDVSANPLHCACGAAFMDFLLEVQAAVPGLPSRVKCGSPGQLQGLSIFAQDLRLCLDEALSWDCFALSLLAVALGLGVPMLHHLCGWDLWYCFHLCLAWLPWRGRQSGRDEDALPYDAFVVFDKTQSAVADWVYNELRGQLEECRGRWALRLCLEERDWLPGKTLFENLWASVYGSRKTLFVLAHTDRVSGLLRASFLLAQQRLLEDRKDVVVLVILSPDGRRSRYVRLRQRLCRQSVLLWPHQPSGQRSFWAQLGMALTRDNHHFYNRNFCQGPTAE
# MOR ag counter: activates human mu opioid receptor in HTR2A counterscreen | activation, % at 9.3 µM | 2,300 compounds, 5.3% hits | shares compounds with m5-HT2A agonist | AID 624380 | U2OS OPRM1 beta-arrestin PathHunter, luminescence; DMSO 0%, DAMGO 9.3 µM 100%;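 active = mean activation above the mean of DMSO-only wells plus 3 SD, cut at about 0.5% in these data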
# HTR2A ag conf: confirmation of mouse HTR2A serotonin receptor agonists | shares compounds with m5-HT2A agonist | CHO-K1 PathHunter beta-arrestin recruitment, luminescence; DMSO 0%, 30 µM serotonin 100% | activation, % at 7.6 µM | 2,300 compounds, 19% hits;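 active = mean activation across triplicates above the hit threshold derived in the original primary screen, cut at about 15% in these data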
# * hit, by the source's call; i = inactive; · = not tested or not shown. In the library only some 2.4% were active in any assay of this set; here they are far more common.
SMILES,TLR4-MyD88 BLA,TMEM16A act,NOD2-RIPK2 inh,m5-HT2A agonist,TMEM16A inh,TLR9-MyD88 block,MOR ag counter,HTR2A ag conf
Cc1nc(N2CCCC2)c2nnn(Cc3ccccc3Cl)c2n1,-8.7,·,-1.2,17.8*,i,-9.5,-0.6,-1.6
OC(c1ccc(F)cc1)c1nc(-c2cccc(C(F)(F)F)c2)cs1 (configuration not stated),·,·,2.7,23.4*,·,·,0.3,-5.6
N#C/C(=C\Nc1ccc2cn[nH]c2c1)c1nc(-c2ccccc2)cs1,-20.0,i,-2.4,0.4,·,-22.5,·,·
Cc1ccccc1NC(=O)C1C2CCCCC21 (configuration not stated),·,i,0.8,3.4,i,-15.3,·,·
O=C1C2CCCN2C(=O)N1CCCCN1CCN(c2ccccc2)CC1 (configuration not stated),-3.0,i,-4.8,15.1*,i,3.7,-0.7,47.0*
CCN1C[C@@H]2[C@@H]3C(=O)N(Cc4ccccc4)C(=O)[C@@H]3[C@](Cc3ccccc3)(C(=O)OC)N2C1=NCc1ccccc1,·,·,-16.8,1.4,·,-14.6,·,·
COc1ccc2cc(/C=N/NC(=O)CN(c3ccccc3C)S(=O)(=O)c3ccccc3)c(Cl)nc2c1,2.8,i,7.2,15.7*,i,-6.5,-0.5,-4.2
O=C(O)c1ccc2c(c1)C(=O)N(c1ccc(C(=O)OCC(=O)c3ccccc3)cc1)C2=O,·,i,-1.3,-2.7,i,-3.8,·,·
C/C(=N/OC(=O)c1ccc(C)cc1)c1cccs1,10.9,i,-8.5,0.4,i,-6.4,·,·
COc1ccc(CC(=O)Nc2cccc(-c3csc(C)n3)c2)cc1,-5.0,i,-1.3,-4.2,i,-1.4,·,·
COc1ccc(S(=O)(=O)N2CCC(C(=O)Nc3ccc(S(=O)(=O)N4CCCC4)cc3)CC2)cc1OC,·,i,-6.4,16.4*,i,3.4,-0.4,-3.3
COc1ccc(N2CC(C(=O)OCC(=O)c3ccc(C)cc3)CC2=O)cc1 (configuration not stated),3.0,i,-8.1,0.3,i,3.3,·,·
CN(C)S(=O)(=O)NC(=O)C1=C(N2CCCC2)COC1=O,·,i,-13.5,23.0*,·,-0.2,-0.6,-4.1
CC[C@]1(C(=O)OC)[C@H]2C(=O)N(Cc3ccccc3)C(=O)[C@H]2[C@H]2CN(C)C(=NCc3ccccc3)N21,·,i,0.0,21.3*,·,-1.8,-0.4,-2.5
CCc1ccc(Oc2coc3cc(OCC(=O)Nc4cc(C)ccc4C)ccc3c2=O)cc1,-4.7,i,4.3,-1.1,i,-0.7,·,·
C=CCn1c(=N)n(CC(O)c2ccco2)c2ccccc21 (configuration not stated),3.1,i,1.3,14.7*,i,-6.4,-0.3,-1.6
COc1ccc(C(=O)CC(=O)C(=O)NCCc2cccc(C)c2)cc1,-15.0,i,-1.5,16.7*,i,-11.8,-0.5,-2.9
O=C(Cn1cc([N+](=O)[O-])cn1)N1CCCc2ccccc21,-15.6,i,-0.3,-5.2,i,-5.5,·,·
Cc1c(C(C)(C)C)sc(=NC(=O)c2ccccc2O)n1C,·,i,5.0,3.4,i,-2.8,·,·
O=C1CC(SCc2nc3ccccc3[nH]2)C(=O)N1c1ccc(F)c(Cl)c1 (configuration not stated),-2.8,i,0.4,-2.4,i,-5.0,·,·
CCOC(=O)C[C@H]1c2ccc(C(F)(F)F)cc2S(=O)(=O)N1C1CCCC1,·,i,-2.7,-1.6,i,-11.2,·,·
Nc1nc(CN2CCN(Cc3ccccc3)CC2)nc(N2CCCc3ccccc32)n1,20.6,i,-9.3,-6.5,i,-8.2,·,·
COc1ccc(COC(=O)C2=C(C)NC(=O)NC2c2cccc(Br)c2)cc1 (configuration not stated),·,i,3.9,15.7*,i,-2.6,-0.5,15.6*
Cc1nc2cc(Oc3nc(NCCN(C)C)nc4ccsc34)ccc2s1,·,·,4.9,34.1*,·,·,-0.6,3.7
COC(=O)[C@H]1C[C@H](OC(=O)NCC2CCCCC2)[C@@]2(O)CN(S(=O)(=O)c3ccc(C)cc3)CC2[C@H]1C(=O)OC (some centres not stated),·,·,3.2,-0.7,·,5.8,·,·
SMILES,TLR4-MyD88 BLA,TMEM16A act,NOD2-RIPK2 inh,m5-HT2A agonist,TMEM16A inh,TLR9-MyD88 block,MOR ag counter,HTR2A ag conf
O=C(c1ccco1)N1CCN(Cc2ccc(F)cc2)CC1,·,i,3.5,20.3*,i,-6.1,-0.3,73.9*
CC1CCN(Cc2nnnn2CCCC(=O)NCCc2cnn(C)c2)CC1,·,i,-4.3,15.6*,i,3.2,-0.7,-5.4
Nc1nc(CN2CCN(c3ccccc3)CC2)nc(N2CCCc3ccccc32)n1,13.2,i,0.9,27.7*,i,-4.7,-0.4,70.8*
CCOc1cc(CN2CCN(C(=O)c3ccco3)CC2)ccc1OC,3.3,i,0.7,18.0*,i,7.7,-0.5,71.0*
CCN(CC(=O)Nc1c(F)cccc1F)C(=O)CSC(=S)N1CCCC1,·,i,-14.0,-10.4,·,-4.9,·,·
COc1ccc(Cl)cc1CC1(C)C(=O)Nc2ccc(-c3ccccc3OC)cc21 (configuration not stated),·,·,-7.1,21.1*,·,·,-0.4,17.3*
S=c1[nH]nc(-c2cccnc2)n1/N=C/C=C/c1ccccc1,-3.1,i,-8.2,16.0*,i,3.8,-0.8,-0.5
CCN(CC(=O)Nc1ccc2c(c1)OCCO2)C(=O)CC(NC(C)=O)c1ccccc1 (configuration not stated),·,i,-79.2,17.6*,i,7.9,-0.7,-3.0
COc1ccc(Cc2noc(CN3CCN(Cc4cccc(Cl)c4)CC3)n2)cc1OC,-5.2,i,6.8,1.7,i,-6.1,·,·
C=CCNc1ncnc2c1cnn2-c1ccc(C)cc1C,7.7,i,-5.2,-1.2,i,8.1,·,·
CCOC(=O)CCNC(=O)N1CCCC(CNS(=O)(=O)Cc2ccccc2)C1 (configuration not stated),-11.9,i,-4.2,2.7,i,14.0,·,·
CC(C)c1cc(C(=O)Nc2cc(Br)ccc2O)no1,7.2,i,-4.9,16.8*,i,1.9,0.7*,1.9
CNc1cc(C)nc(-n2nc(C)cc2C)n1,-6.7,i,-12.4,3.0,i,-16.7,·,·
CC(C)(C)NC(=O)N1CCN(c2nc(-c3ccccc3)ns2)CC1,·,i,7.2,15.5*,i,-10.8,-0.4,-1.7
